# Bioassay records deposited in PubChem BioAssay by National Center for Advancing Translational Sciences (NCATS).
# TDP1 cell CPT – DT40-hTDP1 cell growth loss with CPT; chicken DT40 Tdp1-/-;hTDP1 cells + 20 nM CPT, ATP luminescence, 48 h; Potency, µM (titrated, usually from 46.2 µM), for inactives: at the top dose activity change, negative = growth inhibition, hits mostly inhibitors; 12% of 420,000 active; note: % is set by controls: 0 for no effect and ±100 for the full control effect; nearly all actives have a fitted effect of over 55% in size
#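 Cell growth measured by CellTiter-Glo luminescence after a minimum 48 h, 37 C compound exposure with 20 nM CPT in Tdp1-knockout DT40 cells stably expressing hTDP1, seeded 400/well; qHTS titration format.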
# TDP1 cell noCPT – qHTS for Inhibitors of human tyrosyl-DNA phosphodiesterase 1 (TDP1): qHTS in cells in absence of CPT. DT40 Tdp1-/- hTDP1 cells, no CPT, ATP luminescence, 48 h. Potency, µM (doses to about 46.2 µM), without a hit: top-dose activity change, negative = growth inhibition, hits mostly inhibitors. 15% of 420,000 active; note: % is set by controls: 0 for no effect and ±100 for the full control effect; nearly all actives have a fitted effect of over 55% in size
#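 Chicken DT40 Tdp1-/- cells stably complemented with human TDP1 were seeded at 400 cells/well with DMSO in place of 20 nM camptothecin. After compound pinning, cells grew at least 48 hr at 37 °C; viability read by CellTiter-Glo luminescence.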
# TDP1 inh – inhibitors of human tyrosyl-DNA phosphodiesterase TDP1 | Q9NUW8 | recombinant TDP1, AlphaScreen DNA substrate cleavage | Potency, µM (titrated, usually from 130 µM), for inactives: at the top dose activity change, negative = inhibition, hits mostly inhibitors | 0.28% of 350,000 active | AID 485290; note: % is set by controls: 0 for no effect and ±100 for the full control effect; nearly all actives have a fitted effect of over 40% in size
# Target sequence (Q9NUW8 whole entry, looked up): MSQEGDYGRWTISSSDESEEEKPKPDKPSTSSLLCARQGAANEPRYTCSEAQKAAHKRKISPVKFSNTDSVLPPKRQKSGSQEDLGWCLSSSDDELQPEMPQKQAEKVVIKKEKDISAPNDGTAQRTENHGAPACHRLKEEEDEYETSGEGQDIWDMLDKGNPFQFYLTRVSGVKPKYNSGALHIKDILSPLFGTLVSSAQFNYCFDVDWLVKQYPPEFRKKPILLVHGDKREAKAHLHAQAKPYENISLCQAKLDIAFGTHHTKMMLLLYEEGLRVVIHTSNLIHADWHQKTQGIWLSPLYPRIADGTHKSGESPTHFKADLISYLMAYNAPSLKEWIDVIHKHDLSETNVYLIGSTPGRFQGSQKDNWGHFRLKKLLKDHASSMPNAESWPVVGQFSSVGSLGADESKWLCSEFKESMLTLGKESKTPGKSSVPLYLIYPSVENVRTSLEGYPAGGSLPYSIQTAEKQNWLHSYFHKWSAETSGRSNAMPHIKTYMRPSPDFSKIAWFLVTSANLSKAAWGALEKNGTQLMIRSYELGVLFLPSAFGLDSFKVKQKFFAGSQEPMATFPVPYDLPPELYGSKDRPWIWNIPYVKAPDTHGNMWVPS
#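 Here, a 5' biotin and 3' phosphotyrosine-FITC DNA oligonucleotide reports Tdp1 activity: intact substrate bridges AlphaScreen beads, while cleavage leaves a 3' phosphate and drops signal. All incubations at room temperature.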
# ClpP mod – qHTS Assay for Activators of ClpP. purified B. subtilis ClpP, FRET peptide cleavage, 20 min. Potency, µM (highest dose often 57.5 µM), for the others: at the top dose activity change, negative = active. 1.9% of 340,000 active. AID 651965, 2013; active = well fitted falling curve with a large enough effect; inconclusive = small, poorly fitted or top-dose-only effect; inactive = no such curve, though single readings can be large or run the other way; note: the source files actives as falling curves though it sought activators and does not explain the sign; nearly all actives have a fitted effect of over 65% in size
#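 Buffer: 100 mM Tris/HCl pH8, 100 mM KCl, 0.05% low protease BSA, 2.5% glycerol, 0.01% Tween-20. ClpP 10 microg/mL final; 20 min RT; delta FRET normalized to ADEP and DMSO controls.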
# An asterisk follows results filed as active; ? = inconclusive; . = not tested or not shown; [ ] = dose if it differs, or a comment. Rows were chosen to be rich in hits. Some 17% of all compounds tested hit in one or more screens of this group. Unless noted, calls come from the whole dose curve; as a rule, active = well fitted curve in the direction sought with a large enough effect; inconclusive = small, poorly fitted or top-dose-only effect, or another doubt; inactive = no such curve, though single readings can be large; an effect the other way counts as inactive or inconclusive. Potency is the fitted concentration of half-maximal effect.
SMILES,TDP1 cell CPT,TDP1 cell noCPT,TDP1 inh,ClpP mod
CC(C)N1CCc2c(sc(NC(=O)c3cc4cc([N+](=O)[O-])ccc4s3)c2C(N)=O)C1,4.6µM*,4.6µM*,-3%,-1%
Cc1ccccc1Nc1nc(NCc2ccco2)c2ccccc2n1,5.8µM*,3.7µM*,11%,.
OCCCCNCc1cc(Br)ccc1OCc1ccccc1,?,?,1%,1%
COc1ccc(S(=O)(=O)N2CCOCC2)cc1NC(=O)CCOc1ccc(C(C)(C)C)cc1,?,?,4%,0%
Cc1c(C)c2c(c(C)c1O)CCC(C)(C(=O)O)O2 (stereo not given),-19%,-16%,.,-4%
C=CCn1c2ccccc2c2nnc(SCN3C(=O)c4ccccc4C3=O)nc21,-28%,-24%,3%,-4%
CC(C)COc1ccc(CNC(=S)Nc2ccccc2)cc1Cl,?,26µM*,.,.
O=C(COC(=O)c1ccc(Cl)c([N+](=O)[O-])c1)NC1CCCC1,-20%,10%,.,1%
O=CN1CCCN(C(=O)c2cc(NC(=O)c3ccccc3)cc3ncn(C4CCCC4)c23)CC1,20%,-13%,.,.
COC(=O)C(C(=O)OC)c1cc2c(cc1CNS(=O)(=O)c1ccc(C)cc1)OCO2,-12%,5%,.,2%
Cc1cc(NC(=O)CSc2ncc(C(=O)O)n2-c2ccc(F)cc2)no1,11%,-4%,?,0%
CC(=O)OC[C@@H]1CN(Cc2ccccc2)C[C@H](n2cnc3c(N4CCN(c5ccccc5)CC4)ncnc32)O1,16µM*,18µM*,.,?
CCOC(=O)c1sc2nc(N3CCCC3)c3c(c2c1N)CC(C)(C)OC3,-21%,-22%,5%,32µM*
CC(C1CC1)N(Cc1ccccc1)C(=S)Nc1ccccc1 (stereo not given),15µM*,23µM*,0%,.
COCCCNc1nc2c(-c3ccc(C)cc3)nnn2c2ccccc12,-7%,-5%,.,-11%
CCN(CC)CCN(C(=O)c1ccc2c(c1)CCCC2)c1nc2ccc(C)cc2s1,?,23µM*,11%,-10%
Cc1ccc(-c2cc(-c3ccccc3)nc(N/N=C/c3cccnc3)n2)cc1,29µM*,?,.,-22%
Cc1cc(C)cc(-n2ccnc2SCC(=O)Nc2ccc(C)cc2C)c1,16µM*,21µM*,13%,2%
COc1ccc2cc(C(N)=O)c(=Nc3ccc(C)cc3)oc2c1,-17%,8.2µM*,1%,97%
O=c1cc(N2CCOCC2)oc2c1ccc1ccccc12,.,.,26%,.
CCN(c1ccccc1)S(=O)(=O)c1ccc(Cl)nc1,-14%,?,5%,.
Cc1cc(C)cc(-n2ncc3c2CCCC3NC(=O)CN2CCCCC2=O)c1 (stereo not given),-1%,2%,.,-1%
CSc1nc2nccc(-c3ccc(Cl)cc3)n2n1,-6%,-12%,-6%,-20%
O=C(N/N=C/c1cc([N+](=O)[O-])ccc1O)C12CC3CC(CC(C3)C1)C2,?,23µM*,11%,0%
O=C(c1cnn(-c2ccccc2)c1)c1cc(F)ccc1O,-2%,-29%,.,-7%
SMILES,TDP1 cell CPT,TDP1 cell noCPT,TDP1 inh,ClpP mod
CCn1c(=O)c2sccc2n2c(CCCC(=O)NCc3cccnc3)nnc12,20%,0%,5%,-1%
CO[C@H]1[C@H](NC(=O)c2ccco2)c2ccccc2C12CCN(Cc1cc(Cl)ccc1O)CC2,-1%[9.04 µM],23µM*,.,.
c1ccc(-c2ccc3ccccc3n2)cc1,5%,-12%,.,0%
Cc1cnc(CNC(=O)CC2C(=O)NCCN2Cc2ccccc2C(F)(F)F)cn1 (stereo not given),-7%,0%,5%,2%
COc1ccc(NS(=O)(=O)c2ccc(N3CCCCS3(=O)=O)cc2)cc1Cl,8.2µM*,4.6µM*,4%,0%
COc1ccccc1-c1noc(CCCC(=O)Nc2cccc(C(F)(F)F)c2)n1,?,18µM*,4%,0%
CN(C)CCCNS(=O)(=O)c1ccc(N2CCN(Cc3ccc4c(c3)OCO4)CC2)c([N+](=O)[O-])c1,23µM*,21µM*,0%[0.0935 µM],.
CCCC[C@H]1CCCO[C@@](C(=O)NCc2ccc(C)o2)(C(F)(F)F)C1,.,.,5%,.
CC(=O)OC[C@H]1O[C@@H](Oc2cc(O)cc3oc(-c4ccc(O)cc4)cc(=O)c23)[C@H](O[C@@H]2O[C@@H](C)[C@H](O)[C@@H](O)[C@H]2O)[C@@H](O)[C@@H]1O,5%,-3%,0%,-10%
Cn1c(=O)c2cc(NC(=O)CCc3cccc(Cl)c3)ccc2n1Cc1cccc(C(F)(F)F)c1,-20%,-24%,.,5%
CCCNC(=O)Cn1nc(-c2ccc(C)c(C)c2)c2cnc3ccc(OC)cc3c21,10µM*,8.2µM*,-6%,-24%
CCCSc1nsc(NC(=O)C(c2ccccc2)c2ccccc2)n1,18µM*,29µM*,-5%,-1%
Cc1cccc(-n2c(SCC(=O)N3CCCC3)nc3n[nH]c(C)c3c2=N)c1,?,?,3%,?
CCCCOc1ccc(/C=C/C2=CC(C)(C)NC(=S)N2)cc1OCC,?,13µM*,11%,-22%
CSc1nc(N)c2ncn([C@H]3O[C@H](COP(=O)(O)OP(=O)(O)OP(=O)(O)O)[C@@H](O)[C@@H]3O)c2n1,0%,?,12%[56.1 µM],.
CCN1C(=O)c2ccccc2Sc2ccc(NC(=O)c3ccc(C#N)cc3)cc21,21µM*,16µM*,3%,-15%
CCc1cc(C(=O)N2CCCC(C(=O)c3cccc4ccccc34)C2)n(C)n1 (stereo not given),?,15µM*,3%,.
O=C(NCCc1ccc(Cl)cc1)C1CCN(Cc2cc3ccccc3n2Cc2ccccc2)CC1,23µM*,18µM*,-3%,-18%
COc1ccc(-c2nnn(CC(=O)N(Cc3cccs3)C(C)C(=O)NC3CCCC3)n2)cc1OC (stereo not given),29µM*,?,6%,-2%
CCOC(=O)c1sc(NC(=O)c2ccc(Cl)s2)cc1C,-16%,1%,3%,-2%
CC1CN(S(=O)(=O)c2ccc(C(=O)Nc3nnc(-c4ccccn4)o3)cc2)CC(C)O1 (stereo not given),-16%,0%,9%,.
CCC(C)n1nccc1NC(=O)C(C)OC(=O)c1cc2ccccc2[nH]1 (stereo not given),-18%,-29%,7%,28µM*
CCOC(=O)c1cc(OC(C)=O)c2ccc(OC)c(OC)c2c1,?,23µM*,.,-18%
COc1ccc(N2CCN(C(=O)CCC(=O)N3CC(C)Oc4ccccc43)CC2)cc1 (stereo not given),?,?,.,-12%
CCCS/C(N)=N/N=C/c1cc(C)ccc1O,0.73µM*,0.82µM*,7%,-9%
COc1ccc(-c2nc3ccccn3c2NCc2ccc3c(c2)OCO3)cc1,-27%,?,0%,?
CCCCC(CC)CNC(=O)CN1C(=O)NC2(CCc3ccccc32)C1=O (stereo not given),?,?,-2%,0%
CC(C)(C)NC(=O)C(c1ccc(C#N)cc1)n1c(=O)c(-c2cc3ccccc3[nH]2)nc2ccccc21 (stereo not given),?,?,.,-15%
